Assay outcomes deposited in PubChem BioAssay by The Scripps Research Institute Molecular Screening Center.
This is a sample that favours compounds with a hit; in the whole collection about 2.9% have one here.
PLCb3 inh: human PLC-beta3 inhibitors, primary screen, biochemical, fluorescence. hit rate 0.18% among 370,000. inhibition, % at 12.2 µM. Purified PLC-beta3, fluorogenic substrate; in the data active = inhibition above about 11%;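 note: 0% = median of compound wells on plate and 100% = full blocker control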
KLK7 zymogen act: proKLK7 zymogen activators, primary screen, biochemical, fluorescence intensity. Kallikrein-7 (Homo sapiens), P49862. purified proKLK7, EDANS-DABCYL substrate fluorescence; 100% is mature enzyme control, 0% vehicle. activation, % at 7 µM. hit rate 0.9% among 370,000;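 active = activation above the mean of all tested compounds plus 3 SD, computed per campaign excluding outliers beyond control limits, cut at about 13% in these data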
PLCg1 inh: PLC-gamma1 enzyme inhibitors, primary screen, biochemical, fluorescence, purified enzyme. 1-phosphatidylinositol 4,5-bisphosphate phosphodiesterase gamma-1 (Homo sapiens), P19174. fluorogenic substrate. inhibition, % at 12.2 µM. hit rate 0.84% among 370,000. AID 720700, 2013; in the data active = inhibition above about 9.5%
ADAM10 inh: human ADAM10 inhibitors, primary screen, biochemical, QFRET, HTS; recombinant ADAM10, EDANS/DABCYL FRET peptide cleavage, 3 h; inhibition, % at 7 µM; hit rate 0.62% among 370,000;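 active = inhibition above a per-campaign cutoff equal to the mean of compounds falling between control-based bounds plus 3 SD, cut at about 20% in these data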;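 note: 0% = DMSO wells while the 100% control is not disclosed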
Target sequence (O14672 214-748 limits assumed): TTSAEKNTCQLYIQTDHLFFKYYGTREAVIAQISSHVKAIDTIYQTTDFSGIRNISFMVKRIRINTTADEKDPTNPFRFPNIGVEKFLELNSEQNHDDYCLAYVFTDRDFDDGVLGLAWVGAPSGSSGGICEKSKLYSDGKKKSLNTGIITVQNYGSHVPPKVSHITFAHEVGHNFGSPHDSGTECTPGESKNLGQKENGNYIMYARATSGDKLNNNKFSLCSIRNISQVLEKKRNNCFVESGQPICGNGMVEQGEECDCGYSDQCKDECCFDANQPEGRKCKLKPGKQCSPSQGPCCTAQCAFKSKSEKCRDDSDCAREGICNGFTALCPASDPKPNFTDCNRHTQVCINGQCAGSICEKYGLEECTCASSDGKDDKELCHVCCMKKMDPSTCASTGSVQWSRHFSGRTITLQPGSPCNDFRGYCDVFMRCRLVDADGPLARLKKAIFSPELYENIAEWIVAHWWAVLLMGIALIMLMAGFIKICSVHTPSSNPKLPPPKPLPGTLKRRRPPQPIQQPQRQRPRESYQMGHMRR
ADAM17 inh: ADAM17 inhibitors, primary screen, biochemical, QFRET; Disintegrin and metalloproteinase domain-containing protein 17 (Homo sapiens), P78536; AID 720648, 2013; inhibition, % at 6.95 µM; hit rate 0.83% among 370,000; recombinant ADAM17, EDANS/DABCYL FRET peptide cleavage;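 active = inhibition above the mean of compounds lying between control limits plus 3 SD, set per campaign, cut at about 8.5% in these data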;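 note: 0% = DMSO-only wells as the low control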
KLK7 act conf: proKLK7 zymogen activators, confirmation, biochemical, fluorescence intensity, triplicate | shares compounds with KLK7 zymogen act | AID 686949, 2013 | activation, % at 7 µM | hit rate 68% among 3,200 | purified proKLK7, EDANS-DABCYL substrate fluorescence; scaled: vehicle 0, mature enzyme 100;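 active = activation, as change over the incubation, above the mean of all tested compounds plus 3 SD, cut at about 13% in these data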
EDANS-DABCYL int: EDANS-DABCYL substrate optical interference, artefact control for kallikrein-7 zymogen activator project, biochemical, fluorescence intensity, high throughput. activation, % at 7 µM. hit rate 80% among 3,200. no enzyme, 4 h; solvent 0%, active enzyme control 100%. AID 686952, 2013. shares compounds with KLK7 zymogen act;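 active = activation above the all-compound mean plus 3 SD, ignoring values outside control-based bounds, cut at about 4.8% in these data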;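 note: value is the 4 h activation minus the activation read at time zero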
K7 EDANS ctr: optically interferes with EDANS-DABCYL fluorescence, kallikrein-7 activator counter-screen; EDANS-DABCYL peptide fluorescence interference, no enzyme; shares compounds with KLK7 zymogen act; EC50, µM; hit rate 20% among 250; AID 720493;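 active = compounds that raise the fluorescence signal in this interference counterscreen, with EC50 at or below 10 µM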;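 note: intact quenched peptide substrate alone read at 355 nm excitation and 520 nm emission; signal is fluorescence gain from T0 to T4 after four hours at room temperature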
Numbers without * were called inactive; i = inactive; · = no result shown.

SMILES	PLCb3 inh	KLK7 zymogen act	PLCg1 inh	ADAM10 inh	ADAM17 inh	KLK7 act conf	EDANS-DABCYL int	others
C[C@@H]1COc2cc(F)ccc2S(=O)(=O)N1C	1	0	1	2	-3	·	·
Cc1c(Br)c(=O)oc2c(Br)c(O)ccc12	-475	26*	-335	i	-179	15*	25*
C/C(CCc1ccco1)=N\NC(=O)CNc1cccc2ccccc12	-93	33*	-81	-426	-109	8	6.1*
Cc1cccc(NC(=O)CN2C(=O)S/C(=C\c3cc(C)n(C)c3C)C2=O)c1	-25	-7	-28	-13	-4	·	·
CC(C)=CC(=O)OCc1cc([N+](=O)[O-])cc2c1OCOC2	-4	1	2	1	2	·	·
CCOC(=O)c1nn(-c2ccccc2)c(C(=O)OCC)c1N	-388	18*	-383	i	i	9	11*
O=C(Oc1ccc2ccc(=O)oc2c1)c1ccccc1	i	242*	i	i	-374	589*	593*
O=C(CSc1ncnc2sc3c(c12)CCC3)Nc1ccccc1C(=O)O	-7	0	-3	4	-6	·	·
COc1ccccc1C1C=C(c2ccc(C)cc2)Nc2nnnn21 (stereo not given)	i	19*	i	-88	-33	22*	17*	K7 EDANS ctr=i
CCc1cc2c(CN3CCN(Cc4ccccc4)CC3)cc(=O)oc2cc1O	i	62*	i	i	i	21*	-15	K7 EDANS ctr=>70
Cc1csc(C(=O)NN)c1N(C)C	-5	0	4	3	1	·	·
Cc1ccc(S(=O)(=O)c2ccc(Cl)cc2)cc1S(=O)(=O)N1CCN(C)CC1	0	0	1	-2	6	·	·
COc1ccc(N2CCN(CCC(=O)c3ccc4ccccc4c3)CC2)cc1	-19	22*	-8	-14	-12	15*	15*
Nc1nc2ccc(Cl)cc2cc1C(=O)NCCCN1CCOCC1	-222	19*	-149	-493	-131	15*	12*	K7 EDANS ctr=i
CCOC(=O)C(=NC(C)CC)NNc1cccc(C(F)(F)F)c1 (stereo not given)	-37	17*	-26	-5	-1	22*	26*
CN(C)CCCn1c(N)c(C#N)c2nc3ccccc3nc21	i	121*	i	i	i	63*	72*
CC(=O)Nc1ccc(NC(=O)C(C)OC(=O)CNS(=O)(=O)/C=C/c2ccc(C)cc2)cc1 (stereo not given)	2	0	3	3	-2	·	·
Cc1ccc(-n2c(SCC(=O)NN=Cc3ccc(-c4ccccc4)cc3)nnc2-c2ccccc2)cc1	1	0	3	1	2	·	·
Cc1ccc(S(=O)(=O)N2C(=O)c3cccc4cccc2c34)cc1	-56	0	-31	1	-3	·	·
CCOc1ccccc1/C=C/c1nc2ccccc2[nH]c1=O	i	13*	i	i	-395	1	-1
COC(=O)c1nn(-c2ccccc2)c(Sc2ccc(Cl)cc2)c1/C=N/O	-2	0	-1	7	4	·	·
NC(=O)NN=C1CCN2CCCc3cccc1c32	i	30*	i	-265	-68	51*	55*
Cc1c(C)c2c(OCC(=O)Nc3ccc(CCO)cc3)cc3c(c2oc1=O)CCC(C)(C)O3	i	-59	i	i	i	·	·
Cc1oc2c(CN3CCCCC3)c(O)ccc2c(=O)c1-c1ccc(Br)cc1	i	25*	i	i	-445	21*	17*	K7 EDANS ctr=>70
Cc1c(CCC(=O)NCCCN2CCCC2=O)c(=O)oc2c(C)c(O)ccc12	i	79*	i	i	i	63*	77*
SMILES	PLCb3 inh	KLK7 zymogen act	PLCg1 inh	ADAM10 inh	ADAM17 inh	KLK7 act conf	EDANS-DABCYL int	others
CNC(=O)c1ccc(-c2ccc(OC)cc2)s1	i	50*	i	i	i	56*	66*
CN(C(=O)c1ccncc1)c1nnc(-c2ccccn2)s1	-34	64*	-36	i	-127	88*	81*
Cc1ccc(S(=O)(=O)NN2C(=O)c3ccccc3NC2(C)C)cc1	-250	49*	-204	i	-158	50*	43*
CCCc1cc(=O)oc2c3c(cc(OCC(=O)N4CCC(C(=O)O)CC4)c12)OC(C)(C)CC3	i	65*	i	i	i	77*	76*
COc1ccc(S(=O)(=O)N2CCN(CC(=O)N3CCc4ccccc4C3)CC2)cc1OC	-3	0	1	-1	-7	·	·
CC(C)n1c(=NC(=O)c2ccco2)c(C#N)cc2c(=O)n3ccccc3cc21	-478	45*	-350	i	i	22*	19*
O=C(Nc1ccc(F)cc1)Nc1c(-c2ccc(F)cc2)nc2ncccn12	-57	15*	-42	-37	-10	5	5.1*
CCOc1ccc(C(=O)Nc2ccc3nc(N4CCN(CC)CC4)cc(C)c3c2)cc1	-24	38*	-17	2	-3	217*	192*
COc1ccc(Oc2c(C)oc3c(CN(C)C)c(O)ccc3c2=O)cc1	i	14*	-461	i	-295	32*	31*
O=C(c1ccc(Oc2ccccc2)cc1)c1nc2c(n1O)CCCC2	-10	-1	1	10	0	·	·
Cc1nc2ccc(NC(=O)N3CCCCC3)cc2nc1C	i	35*	i	i	-496	69*	57*	K7 EDANS ctr=>69
COCC(=O)Nc1nc(-c2ccc(-c3ccccc3)cc2)cs1	-48	0	-34	-31	-13	·	·
